Experimental data as given in PubChem BioAssay (NCI).
Where “and” joins values, the source holds several entries; their conditions need not be identical. Equal values may be shown once. This is part of a sample that, as a whole, favours compounds with a hit. Of some 83,000 tested, about 20% had one in any assay.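 Method: cells in 96-well plates; compound added at one concentration; 48 h incubation; percent growth measured; values under 10 scored active.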 Calls of active or inactive are those of the source.

Columns and labels:
Assay in all cases: NCI-60 one-dose screen, 48 h (100 = growth as untreated, 0 = no growth, -100 = all killed)
Conditions in all cases: 10 µM unless noted
[1] = test system: T-47D breast
[2] = test system: MDA-MB-435 melanoma
[3] = test system: SW-620 colon
[4] = test system: MCF7 breast
[5] = test system: HCT-116 colon
[6] = test system: HCC-2998 colon
[7] = test system: KM12 colon

| Structure (SMILES) | growth [1] | growth [2] | growth [3] | growth [4] | growth [5] | growth [6] | growth [7] |
| --- | --- | --- | --- | --- | --- | --- | --- |
| COc1cc([C@@H]2c3cc4c(cc3[C@H](O)[C@H]3COC(=O)[C@@H]23)OCO4)cc(OC)c1OC | 40.1% (inactive) and 71.1% (inactive) | -23.1% (active) and -44.3% (active) | 16.7% (inactive) and 4.24% (active) | 18.4% (inactive) and 5.61% (active) | 10.5% (inactive) and -40.7% (active) | -10.3% (active) and -60.9% (active) | 28.4% (inactive) and -3.9% (active) |
| O=c1[nH]nnc2cc(Cl)ccc12 | 106% (inactive) and 98.4% (inactive) | 104% (inactive) and 102% (inactive) | 95.3% (inactive) and 99.8% (inactive) | 114% (inactive) and 94.5% (inactive) | 104% (inactive) and 103% (inactive) | 109% (inactive) and 98.7% (inactive) | 101% (inactive) and 102% (inactive) |
| COc1ccc(CCN=Cc2ccc(Cl)cc2)cc1OC | 97% (inactive) | 113% (inactive) | 102% (inactive) | 96.1% (inactive) | 104% (inactive) | 105% (inactive) | 102% (inactive) |
| CCOC(=O)c1csc(N)n1 | 104% (inactive) and 98.5% (inactive) | 99% (inactive) and 102% (inactive) | – | 91.8% (inactive) and 90.8% (inactive) | 107% (inactive) and 99.4% (inactive) | 115% (inactive) and 101% (inactive) | 110% (inactive) and 108% (inactive) |
| CC(NC(=O)CCl)c1ccccc1 (stereo not given) | 103% (inactive) | 99.7% (inactive) | 96.4% (inactive) | 94% (inactive) | 97.6% (inactive) | 106% (inactive) | 105% (inactive) |
| CCCCOC1NC(=O)NC(=O)C1(F)C(=O)OCC (stereo not given) | 80.5% (inactive) and 74.7% (inactive) | 56.9% (inactive) and 53.4% (inactive) | – | 46.6% (inactive) and 27.8% (inactive) | 64.5% (inactive) and 43.6% (inactive) | 45.5% (inactive) and 26.1% (inactive) | 60.2% (inactive) and 49.4% (inactive) |
| O=C(O)/C=C/C=C/c1ccccc1 | 100% (inactive) and 105% (inactive) | 105% (inactive) and 111% (inactive) | 104% (inactive) and 103% (inactive) | 92.9% (inactive) and 94.4% (inactive) | 101% (inactive) and 96% (inactive) | 104% (inactive) | 105% (inactive) and 103% (inactive) |
| CCCCCc1cc[n+](CC(=O)c2ccccc2)cc1 | 95.4% (inactive) and 101% (inactive) | 105% (inactive) | 96.7% (inactive) and 104% (inactive) | 104% (inactive) and 93.7% (inactive) | 95.3% (inactive) and 91.9% (inactive) | 105% (inactive) | 102% (inactive) and 104% (inactive) |
| CC(=O)Nc1ccc(OC(C)=O)cc1 | 78.1% (inactive) and 103% (inactive) | -29.5% (active) and 107% (inactive) | 26% (inactive) and 94.2% (inactive) | 91.8% (inactive) | -14.7% (active) and 104% (inactive) | -28.8% (active) and 112% (inactive) | 2.42% (active) and 112% (inactive) |
| CCNC1=CC(=O)c2ncccc2C1=O | 86.1% (inactive) | -91.7% (active) | – | -13.2% (active) | 2.73% (active) | 29.8% (inactive) | 48.2% (inactive) |
| CCNCc1ccccc1 | 98.3% (inactive) | 110% (inactive) | 108% (inactive) | 98.7% (inactive) | 97.6% (inactive) | 99.8% (inactive) | 99.8% (inactive) |
| O=C1C=CC[C@H](/C=C/c2ccccc2)O1 | 67.9% (inactive) and 9.64% (active) | 17.5% (inactive) and 4.07% (active) | 16.4% (inactive) and -39.2% (active) | 0.837% (active) and 1.92% (active) | 5.79% (active) and -18.5% (active) | 26.1% (inactive) and 32.3% (inactive) | 43.1% (inactive) and 35.6% (inactive) |
| NNC(=O)Nc1ccccc1 | 109% (inactive) | 103% (inactive) | 101% (inactive) | 89.3% (inactive) | 101% (inactive) | 113% (inactive) | 99.1% (inactive) |
| NNc1ncnc2cccc(Cl)c12 | 90.6% (inactive) | – | 104% (inactive) | 96.6% (inactive) | 98.1% (inactive) | 104% (inactive) | 106% (inactive) |
| O=[N+]([O-])c1ccc(NC(c2ccccc2)c2ccc3cccnc3c2O)cc1 (stereo not given) | 37.2% (inactive) | 32.8% (inactive) | – | 17.3% (inactive) | 28% (inactive) | 29.8% (inactive) | 28% (inactive) |
| O=C1C2=C(Nc3cc(Cl)ccc3N2)OC1c1c[nH]c2ccc(COc3ccccc3)cc12 (stereo not given) | 68.4% (inactive) | 84.6% (inactive) | 85% (inactive) | 64.2% (inactive) | 72.4% (inactive) | 83.7% (inactive) | 87.1% (inactive) |
| CCCC(=O)Oc1ccc2ccccc2c1 | 92.2% (inactive) | 106% (inactive) | – | 101% (inactive) | 101% (inactive) | 97.9% (inactive) | 113% (inactive) |
| Cc1cc(Cl)nc(Nc2ccccc2)n1 | 90.4% (inactive) | 98% (inactive) | 104% (inactive) | 93.7% (inactive) | 93.1% (inactive) | 98.6% (inactive) | 97.8% (inactive) |
| Cc1cccc(Cl)c1N | 110% (inactive) | 95.7% (inactive) | – | 99% (inactive) | 113% (inactive) | 102% (inactive) | 110% (inactive) |
| CC(=O)/C(N=Nc1ccc(S(=O)(=O)c2ccc(N=N/C(C(C)=O)=C(/C)O)cc2)cc1)=C(\C)O | 113% (inactive) | 118% (inactive) | 99.4% (inactive) | 96.1% (inactive) | 93.2% (inactive) | 96.4% (inactive) | 94.8% (inactive) |
| O=COCCCc1ccccc1 | 92.7% (inactive) | 110% (inactive) | 103% (inactive) | 105% (inactive) | 96.1% (inactive) | 121% (inactive) | 109% (inactive) |
| Cc1ccc(N)cc1S(=O)(=O)O | 103% (inactive) and 117% (inactive) | – | 104% (inactive) and 105% (inactive) | 105% (inactive) and 98.8% (inactive) | 103% (inactive) | 109% (inactive) and 108% (inactive) | 98.7% (inactive) and 104% (inactive) |
| CNc1ccc(Cl)cc1S(=O)(=O)c1ccccc1[N+](=O)[O-] | 85.5% (inactive) and 69.2% (inactive) | – | – | 94.3% (inactive) and 89.9% (inactive) | 107% (inactive) and 90.2% (inactive) | 109% (inactive) | 75% (inactive) and 95.3% (inactive) |
| CN(C)C(=S)N(C)C | 98.5% (inactive) | 112% (inactive) | – | 107% (inactive) | 99.3% (inactive) | 103% (inactive) | 109% (inactive) |
| CCc1ccc(OC(=O)CCl)cc1 | 100% (inactive) | 100% (inactive) | – | 103% (inactive) | 102% (inactive) | 104% (inactive) | 95% (inactive) |
| Cc1ccc([N+](=O)[O-])cc1Br | 89.1% (inactive) | 85.6% (inactive) | 91.8% (inactive) | 97.6% (inactive) | 90.8% (inactive) | 117% (inactive) | 103% (inactive) |
